Compound activity as filed in PubChem BioAssay.
MCF10A rerep – induces DNA re-replication in MCF 10a normal breast cells; Potency, µM (doses to about 46.1 µM), actives largely listed as activators; AID 624296; MCF 10A DNA re-replication, Hoechst nuclear intensity, 48 h; 350,000 tested, 2.9% active; also: nearly all actives have a fitted effect of over 50% in size
HT1080 IDH1KD tx – toxicity to HT-1080 IDH1 knockdown cells (counter line); 360,000 tested, 2% active; AID 686971; HT-1080 IDH1 knockdown viability, ATP luminescence, 48 h; Potency, µM (titrated, usually from 46.1 µM), actives largely listed as cytotoxic
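IDH1KD HT-1080 cells, 750/well, RPMI + 5% FBS; compound pinned after 2 h settling; 48 h, 37 °C; CellTiter-Glo luminescence; % activity normalised to DMSO and no-cell wells; curves fitted, classed by r2 and efficacy.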
HT1080-NT tox – kills 2HG-producing HT-1080-NT fibrosarcoma cells. AID 686970. Potency, µM (top dose mostly 46.1 µM), actives largely listed as cytotoxic. 360,000 tested, 1.6% active. HT-1080-NT fibrosarcoma viability, CellTiter-Glo ATP luminescence, 48 h;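 also: NT is the 2HG producing partner of a matched IDH1 knockdown line; nearly all actives have a fitted effect of over 55% in size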
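750 cells/well, RPMI + 5% FBS; 2 h settle, compound pin-transfer, 48 h at 37 degrees C. CellTiter-Glo 10 min RT, luminescence. Normalized to DMSO and media-only wells.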
KB-V1 cytotox – kills drug-selected multidrug resistant KB-V1 cells; KB-V1 MDR cells viability, CellTiter-Glo, 72 h; Potency, µM (titrated, usually from 46.1 µM), usual class: cytotoxic; 400,000 tested, 3.4% active; AID 1347076; also: nearly all actives have a fitted effect of over 60% in size
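Drug-selected KB-V1 cells, grown in DMEM lacking phenol red with 10% FBS, receive compound titrations; after three days at 37 degrees C, surviving cell ATP is quantified by CellTiter-Glo luminescence and responses normalized and curve-fitted.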
SW480 rerep – DNA re-replication induction in SW480 cells; SW480 DNA re-replication, Hoechst DNA content imaging, 48 h; Potency, µM (highest dose often 46.1 µM), usual class: activators; 340,000 tested, 1.8% active; AID 624297; also: nearly all actives have a fitted effect of over 55% in size
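SW480 cells exposed to compounds for 48 hr at 37 C, 5% CO2, then Hoechst-stained 40 min. Nuclear DNA content imaged by fluorescence scanning (405 nm excitation, 500-530 nm emission); re-replication scored as increased high-intensity nuclei.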
KB-3-1 cytotox – KB-3-1 parental cell cytotoxicity; 400,000 tested, 1.4% active; Potency, µM (highest dose often 46.1 µM), actives largely listed as cytotoxic; KB-3-1 viability, CellTiter-Glo ATP luminescence, 72 h; also: nearly all actives have a fitted effect of over 60% in size
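Cytotoxicity in the drug-sensitive parental line KB-3-1 was scored as loss of CellTiter-Glo luminescence following 72 h incubation with compound. Values come from curve fitting of normalized concentration-response data.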
Each line names hits and unclear results; the compound was inactive in the other large screens. Hits are enriched below; roughly 8% of the tested compounds scored in any of these assays. Calls follow the shape of the dose curve; as a rule, active = well fitted curve in the direction sought with a large enough effect; inconclusive = small, poorly fitted or top-dose-only effect, or another doubt; inactive = no such curve, though single readings can be large; an effect the other way counts as inactive or inconclusive.

COc1ccc(C(=O)NCC(=O)NCC(=O)OCC(=O)c2cccs2)cc1	none
Cn1c(=O)c2c(nc(Cl)n2Cc2ccncc2)n(C)c1=O	SW480 rerep inconclusive
CCOC(=O)C1=C(CSCC(=O)OC)NC(=O)NC1c1cc(C)ccc1C (configuration not stated)	none
O=C(COc1ccc([N+](=O)[O-])cc1)Nc1ccc(N2CCN(C(=O)c3ccco3)CC2)cc1	none
O=C1COc2ccccc2N1Cc1c(F)cccc1Cl	MCF10A rerep 23µM
O=C(CN1CCCc2ccccc21)N/N=C/c1ccc(F)cc1F	MCF10A rerep inconclusive
O=C(NCCN1CCOCC1)c1ccc(Cl)c(Cl)c1	none
CCCCNC(=O)C(NC(=O)Cc1cc(OC)cc(OC)c1)C(=O)c1ccccc1 (configuration not stated)	KB-V1 cytotox inconclusive (no result: MCF10A rerep, SW480 rerep)
O=C(NCC(c1cccs1)N1CCOCC1)c1cc(S(=O)(=O)N2CCOCC2)c(Cl)cc1Cl (configuration not stated)	SW480 rerep inconclusive
Cc1c(-n2c(=S)[nH]c3ccccc3c2=O)c(=O)n(-c2ccccc2)n1C	none
O=c1oc2ccccc2cc1-c1csc(Nc2nc3c(F)cccc3s2)n1	MCF10A rerep 5.8µM, HT1080 IDH1KD tx inconclusive, KB-V1 cytotox inconclusive, KB-3-1 cytotox 16.4µM (no result: SW480 rerep)
COc1ccc(C(=O)/C=C\c2ccc(NC(=O)c3cccs3)cc2)cc1	MCF10A rerep inconclusive, HT1080 IDH1KD tx inconclusive, HT1080-NT tox inconclusive, KB-V1 cytotox inconclusive, SW480 rerep 18.4µM, KB-3-1 cytotox inconclusive
O=C(NCC(c1cccs1)N1CCOCC1)c1cc([N+](=O)[O-])cc([N+](=O)[O-])c1 (configuration not stated)	KB-V1 cytotox 23µM
Cc1cccc(S(=O)(=O)c2c(N)n(/N=C/c3ccco3)c3nc4ccccc4nc23)c1	MCF10A rerep inconclusive, KB-V1 cytotox 3.7µM
CCCCN(CCCC)Cc1ccc(C(=O)NNC(=O)Nc2ccccc2)o1	none
Nc1nc(-c2ccccc2)c(N=Nc2cccc3ccccc23)s1	MCF10A rerep inconclusive, HT1080 IDH1KD tx 21µM, HT1080-NT tox inconclusive, KB-V1 cytotox inconclusive, SW480 rerep inconclusive, KB-3-1 cytotox inconclusive
COc1cc(OC)cc(C(=O)NCC(=O)OCc2cc(=O)oc3cc(OC)ccc23)c1	none
O=C(COc1ccccc1)N/N=C/c1ccc([N+](=O)[O-])o1	HT1080 IDH1KD tx inconclusive, HT1080-NT tox inconclusive, KB-3-1 cytotox 15µM
Cc1ccc(S(=O)(=O)Oc2ccccc2)cc1	none
CC(C)(C)C(=O)N(Cc1nc2ccccc2c(=O)[nH]1)Cc1cccs1	KB-V1 cytotox inconclusive
COc1ccccc1-c1nnc(SCC(=O)c2ccc(Cl)cc2)n1-c1ccccc1	KB-V1 cytotox inconclusive (no result: MCF10A rerep, HT1080 IDH1KD tx, HT1080-NT tox, SW480 rerep)
Cc1ccccc1C(=O)N1CCC(C(=O)NCCc2ccc(S(N)(=O)=O)cc2)CC1	none
Cc1ccccc1C(=O)Nc1nnc(CC(=O)N/N=C/c2cn(Cc3ccccc3)c3ccccc23)s1	MCF10A rerep 6.51µM, SW480 rerep 20.6µM, KB-3-1 cytotox inconclusive
COc1ccc(CCN2C(=S)NC3CC2(C)Oc2ccc([N+](=O)[O-])cc23)cc1OC (configuration not stated)	HT1080 IDH1KD tx inconclusive, KB-V1 cytotox 6.51µM, SW480 rerep 16.4µM
CCCCN1Cc2ccccc2Oc2cc(Br)ccc2S1(=O)=O	none
CC(=O)Nc1ccc(S(=O)(=O)NCCc2ccc(F)cc2)cc1	KB-V1 cytotox 23µM
O=C(O)c1ccc(/C=N/NC(=O)C(O)(c2ccccc2)c2ccccc2)cc1	SW480 rerep inconclusive
COc1cc(/C=N/NC(=O)c2cc(C34CC5CC(CC(C5)C3)C4)[nH]n2)ccc1O	MCF10A rerep 1.3µM
O=C1CC(c2cccnc2)c2cc3c(cc2N1)OCCO3 (configuration not stated)	none
CCC(CC)CN1CCC(CN2CCNC(=O)C2=O)CC1	MCF10A rerep 2.1µM
COc1ccc(NC(=O)C(=O)Nc2cccc3cccnc23)cc1OC	SW480 rerep inconclusive, KB-3-1 cytotox inconclusive
COc1cc(OC)cc(-c2c(-c3cccs3)c3cc(-c4ccc(C(N)=O)cc4)ccc3n2C)c1	MCF10A rerep 16µM, SW480 rerep inconclusive, KB-3-1 cytotox inconclusive
Cc1ccc(S(=O)(=O)N(C)C)cc1NC(=O)COC(=O)CCNS(=O)(=O)c1ccccc1	none
C/C(=N\NC(=S)NC(C)C)c1ccccc1	none
CCCNCC1C(Oc2ccc(Cl)cc2)C(=O)N1c1ccccc1C (configuration not stated)	none
COc1ccc(CCC(=O)Nc2ccc(-c3noc(-c4ccc(OC)c(OC)c4)n3)cc2)cc1	MCF10A rerep inconclusive, KB-V1 cytotox inconclusive
Cc1ccc(CN(C)C(=O)CN2C(=O)NC(c3ccccc3)(c3ccccc3)C2=O)c(C)c1	SW480 rerep inconclusive, KB-3-1 cytotox inconclusive
CCCCC(=O)NC(c1ccc([N+](=O)[O-])cc1)c1c(O)ccc2ccccc12 (configuration not stated)	MCF10A rerep inconclusive, HT1080 IDH1KD tx inconclusive, HT1080-NT tox 16µM, KB-V1 cytotox 16µM, SW480 rerep inconclusive, KB-3-1 cytotox inconclusive
O=C(Nc1ccc2c(c1)OCO2)C1Cc2c(-c3ccncc3)ccnc2O1 (configuration not stated)	none (no result: MCF10A rerep, SW480 rerep)
CCCCn1c(N)c(N(CC)C(=O)c2cccc(F)c2)c(=O)[nH]c1=O	none
Cc1cc(C(=O)N/N=C\c2cc(C(C)(C)C)ccc2O)n[nH]1	HT1080 IDH1KD tx inconclusive, HT1080-NT tox inconclusive, SW480 rerep inconclusive, KB-3-1 cytotox inconclusive
O=C(Cn1ncc(Cl)c(Cl)c1=O)c1ccc(Cl)cc1	MCF10A rerep 9.2µM, HT1080 IDH1KD tx inconclusive, HT1080-NT tox 15µM, KB-V1 cytotox inconclusive, SW480 rerep inconclusive, KB-3-1 cytotox inconclusive
O=C(Nc1ccc(C(=O)N2CCCC2)cc1)c1ccccc1	KB-V1 cytotox inconclusive, KB-3-1 cytotox inconclusive
